Here are results for eleven compounds from publication PMC5540273 (PLoS ONE, 2017).

Test systems include CSF1R-autoinhibited; CSF1R; CSK; CSNK1A1L; CSNK1A1; CSNK1D; CSNK1E; CSNK1G1; CSNK1G2; CSNK1G3; CSNK2A1; CSNK2A2; DAPK1; DAPK2; DAPK3; DDR1.
Holding throughout (settings): concentration: 1 μM, replicates: in singlicate; n = 1
The subject of a further test is T1, CTK.
T1 construct: gene MATK

The next test has as its system T2, DCAMKL1.
T2 construct: gene DCLK1

The next test has as its system T3, DCAMKL2.
T3 construct: gene DCLK2

In a further test the test system is T4, DCAMKL3.
T4 construct: gene DCLK3
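Further: KINOMEscan kinase panel screen.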

Regarding `FC(F)(F)c1ccc(-c2cc(-c3c[nH]nc3-c3ccccn3)ccn2)cc1` [GW599550], the “%Inh” value stood at 33% in the test on CSF1R-autoinhibited; 0% in the test with CSF1R; 0% in the test on CSK; 0% in the test on CSNK1A1L; 0% in the test with CSNK1A1; 48% in the test with CSNK1D. Moreover, the “%Inh” value in the test with CSNK1E was found to be 45%; in the test on CSNK1G1, 10%; with CSNK1G2 it was 13%; in the test on CSNK1G3, 13%; in the test on CSNK2A1, 0%; in the test with CSNK2A2, 30%. The “%Inh” value in the test with CTK came out at 0%; in the test on DAPK1, 9%; in the test on DAPK2, 16%; in the test with DAPK3, 99.2%; in the test with DCAMKL1, 10%; with DCAMKL2, 16%. For the same compound, the “%Inh” value in the test on DCAMKL3 and in the test with DDR1 was 0% throughout.

As to `Clc1cc(Nc2ncnc3cc[nH]c23)ccc1OCc1ccccn1`, the “%Inh” value is reported as 0% in the test on CSF1R-autoinhibited; 7% in the test with CSF1R; 17% in the test with CSK; 1% in the test on CSNK1A1L; 14% in the test with CSNK1A1; 4% in the test with CSNK1D. Also, the “%Inh” value with CSNK1E was found to be 4%; in the test on CSNK1G1, 2%; in the test with CSNK1G2, 11%; in the test with CSNK1G3, 0%; in the test with CSNK2A1 it was 41%; in the test on CSNK2A2, 31%. Moreover, the “%Inh” value came to 56% with CTK; 25% in the test on DAPK1; 0% in the test on DAPK2; 0% in the test with DAPK3; 26% in the test with DCAMKL1; 21% in the test with DCAMKL2. Also, the “%Inh” value is on record as 6% with DCAMKL3 and 14% in the test on DDR1.

On to `Cc1ccc(C)c(NC(=O)NCCNc2ccnc(Nc3ccc(F)cc3)n2)c1` [GSK1379878], for which the “%Inh” value in the test with CSF1R-autoinhibited is 15%; in the test on CSF1R, 7%; in the test with CSK, 100%; in the test on CSNK1A1L, 0%; with CSNK1A1, 11%; in the test with CSNK1D it was 0%. Also, the “%Inh” value with CSNK1E came to 33%; with CSNK1G1, 0%; in the test on CSNK1G2, 0%; with CSNK1G3 it was 24%; in the test on CSNK2A1, 5%; in the test on CSNK2A2, 0%. The “%Inh” value with CTK was 0%; in the test on DAPK1, 0%; in the test with DAPK2 it was 0%; in the test on DAPK3, 11%; in the test on DCAMKL1, 19%; in the test on DCAMKL2 it was 0%. Also, the results for the “%Inh” value with DCAMKL3 and in the test with DDR1 were 0% and 1%, respectively.

Take `Nc1nc(-c2ccc3c(N)n[nH]c3c2)cc(N2CCC[C@@H](C(=O)Nc3ccccc3)C2)n1.O=C(O)C(F)(F)F.O=C(O)C(F)(F)F` [GSK2288359]: the “%Inh” value in the test with CSF1R-autoinhibited is on record as 0%; with CSF1R, 13%; with CSK it was 8%; in the test with CSNK1A1L, 0%; with CSNK1A1, 0%; in the test on CSNK1D it was 0%. The “%Inh” value with CSNK1E is 15%; in the test with CSNK1G1 it was 8%; with CSNK1G2, 100%; in the test on CSNK1G3, 25%; in the test on CSNK2A1 it was 1%; in the test on CSNK2A2 it was 18%. Further, the “%Inh” value is recorded as 0% with CTK; 7% with DAPK1; 0% in the test with DAPK2; 0% with DAPK3; 12% in the test on DCAMKL1; 0% in the test on DCAMKL2. Also, the “%Inh” value in the test on DCAMKL3 and with DDR1 was 0% in each case.

For `CCc1nc(-c2cccc(C)c2)c(-c2ccnc(NC(=O)c3ccccc3)c2)s1`, the “%Inh” value with CSF1R-autoinhibited stood at 11%; in the test on CSF1R it was 11%; in the test with CSK, 1%; with CSNK1A1L it was 39%; in the test on CSNK1A1, 81%; with CSNK1D, 89%. In addition, the “%Inh” value stood at 82% with CSNK1E; 0% in the test on CSNK1G1; 3% in the test with CSNK1G2; 0% in the test with CSNK1G3; 12% in the test on CSNK2A1; 29% in the test on CSNK2A2. Moreover, the “%Inh” value is recorded as 0% in the test on CTK; 23% with DAPK1; 0% with DAPK2; 0% with DAPK3; 11% with DCAMKL1; 6% with DCAMKL2. The “%Inh” value with DCAMKL3 and with DDR1 was 0% in each case.

For `COc1cc2c(Nc3cccc(NC(=O)c4ccccc4)c3)ncnc2cc1OCCCN1CCOCC1` [GSK223810], the “%Inh” value is listed as 0% with CSF1R-autoinhibited; 83% in the test with CSF1R; 23% in the test on CSK; 63% in the test on CSNK1A1L; 62% in the test on CSNK1A1; 60% with CSNK1D. Besides, the “%Inh” value in the test on CSNK1E stood at 54%; with CSNK1G1, 13%; in the test with CSNK1G2 it was 0%; in the test on CSNK1G3, 18%; in the test on CSNK2A1, 6%; in the test with CSNK2A2, 22%. Moreover, the “%Inh” value turned out to be 0% in the test on CTK; 0% with DAPK1; 15% in the test on DAPK2; 28% in the test with DAPK3; 0% with DCAMKL1; 14% with DCAMKL2. Besides, the “%Inh” value in the test with DCAMKL3 is recorded as 16%; with DDR1, 12%.

Consider `Nc1nc(-c2cccnc2)c(-c2ccnc3ccccc23)s1` [GW684083], for which the “%Inh” value in the test with CSF1R-autoinhibited is given as 0%; in the test on CSF1R it was 1%; with CSK it was 0%; in the test with CSNK1A1L it was 9%; in the test with CSNK1A1, 1%; in the test with CSNK1D, 65%. The “%Inh” value in the test with CSNK1E was determined as 71%; with CSNK1G1 it was 10%; with CSNK1G2, 0%; in the test with CSNK1G3 it was 13%; with CSNK2A1, 2%; in the test with CSNK2A2, 1%. The “%Inh” value with CTK stood at 0%; with DAPK1 it was 0%; with DAPK2 it was 0%; in the test on DAPK3 it was 0%; in the test on DCAMKL1, 18%; with DCAMKL2 it was 4%. In addition, the “%Inh” value is recorded as 14% in the test on DCAMKL3 and 0% with DDR1.

With `COc1cc2ncnc(Nc3ccc(OCc4ccccc4Br)c(Cl)c3)c2cc1OC.Cl` [GI261590], the “%Inh” value was found to be 10% in the test on CSF1R-autoinhibited; 7% with CSF1R; 7% in the test with CSK; 0% in the test with CSNK1A1L; 0% in the test with CSNK1A1; 24% in the test with CSNK1D. The “%Inh” value in the test with CSNK1E was determined as 24%; in the test with CSNK1G1, 0%; in the test with CSNK1G2 it was 0%; in the test with CSNK1G3, 27%; in the test with CSNK2A1, 0%; in the test on CSNK2A2 it was 0%. The “%Inh” value in the test with CTK is 0%; with DAPK1 it was 0%; with DAPK2, 0%; in the test with DAPK3 it was 17%; in the test with DCAMKL1 it was 14%; in the test on DCAMKL2 it was 0%. Besides, the “%Inh” value worked out at 21% in the test on DCAMKL3 and 0% in the test on DDR1.

Take `CNc1nccc(-c2c(-c3ccc(F)cc3)ncn2C2CCN(C)CC2)n1` [SB-222903]: the “%Inh” value worked out at 0% in the test with CSF1R-autoinhibited; 0% in the test on CSF1R; 0% in the test with CSK; 38% in the test with CSNK1A1L; 95.5% in the test on CSNK1A1; 94% in the test with CSNK1D. Also, the “%Inh” value with CSNK1E was determined as 99.5%; with CSNK1G1 it was 0%; in the test on CSNK1G2 it was 0%; with CSNK1G3, 0%; with CSNK2A1, 0%; with CSNK2A2, 0%. Moreover, the “%Inh” value in the test with CTK worked out at 0%; in the test on DAPK1 it was 0%; with DAPK2, 0%; in the test on DAPK3 it was 25%; with DCAMKL1 it was 19%; with DCAMKL2 it was 0%. For the same compound, the figures for the “%Inh” value in the test with DCAMKL3 and in the test with DDR1 were 0% and 65%, respectively.

Take `Clc1cccc(-c2nc(Nc3ccncc3)c3ccccc3n2)c1` [GW873004]: the “%Inh” value is recorded as 0% with CSF1R-autoinhibited; 0% in the test on CSF1R; 0% with CSK; 7% with CSNK1A1L; 29% in the test on CSNK1A1; 12% in the test on CSNK1D. Further, the “%Inh” value turned out to be 23% with CSNK1E; 3% in the test on CSNK1G1; 10% in the test on CSNK1G2; 18% in the test with CSNK1G3; 0% in the test on CSNK2A1; 14% with CSNK2A2. The “%Inh” value amounted to 0% with CTK; 0% in the test on DAPK1; 0% in the test on DAPK2; 11% in the test on DAPK3; 13% in the test on DCAMKL1; 0% in the test on DCAMKL2. In addition, the “%Inh” value in the test on DCAMKL3 worked out at 41%; with DDR1, 79%.

For the compound `Fc1ccc(-c2ncn(CCCNCc3ccccc3)c2-c2ccncc2)cc1`, the “%Inh” value was 19% in the test on CSF1R-autoinhibited; 4% in the test on CSF1R; 0% in the test on CSK; 22% in the test with CSNK1A1L; 90.4% in the test on CSNK1A1; 96.6% with CSNK1D. Besides, the “%Inh” value with CSNK1E worked out at 98.3%; with CSNK1G1 it was 5%; with CSNK1G2, 7%; with CSNK1G3, 20%; with CSNK2A1, 22%; in the test with CSNK2A2, 27%. The “%Inh” value in the test on CTK is on record as 25%; in the test with DAPK1, 23%; in the test on DAPK2 it was 11%; with DAPK3 it was 16%; with DCAMKL1, 0%; in the test with DCAMKL2, 2%. In addition, the entries for the “%Inh” value with DCAMKL3 and in the test on DDR1 were 15% and 18%, respectively.
